Pf Dd2 inh: inhibitors of Plasmodium falciparum Dd2 growth; P. falciparum Dd2 growth, SYBR Green, 72 h; Potency, µM (doses to about 28.9 µM), for the others: at the top dose activity, negative = inhibition, actives largely listed as inhibitors; actives 4.3% (n = 120,000); AID 1347417; active means well fitted inhibition curve with a large enough effect;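 further: plate controls were DMSO vehicle for no effect and reference drug for full effect; nearly all actives have a fitted effect of over 65% in size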
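Infected erythrocytes (Dd2, 0.3% parasitemia, 2.5% hematocrit final) are added to compound in RPMI-1640/Albumax II medium, grown 72 h at 37C in low oxygen, then lysed with saponin/Triton-X containing SYBR Green and read by fluorescence.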
An asterisk follows results filed as active; i = inactive; [ ] = another dose, or the depositor's remark. This excerpt belongs to a sample that is enriched for hits. Potency means the concentration at half of the fitted maximal effect.

SMILES	Pf Dd2 inh
COc1cc(N2CCC(CO)(Cc3ccccc3C(F)(F)F)CC2)ncn1	-17%
CC(C)C[C@H](CO)NC(=O)C[C@@H]1c2nc(NC(=O)c3ccco3)sc2C[C@@H]2[C@](C)(CO)[C@H](O)CC[C@]21C	8.9µM*
COc1ccc(NC(=O)c2c(NCc3cccc(F)c3)sc3c2CCCC3)c(OC)c1	8.9µM*
CC(=O)N1CCC(Oc2ccccc2-c2nc(-c3ccccc3)no2)C1 (configuration not stated)	i
Cc1cccc(NC(=O)N2CCc3c(c4ccccc4n3C)C2)c1C	i
CNC(=O)N1C[C@@H](CN(C)C)[C@H](NS(=O)(=O)c2ccc(F)cc2F)C1	18%
COc1cccc(CC(=O)N2CCC3(CC2)CC(OC)CCO3)c1 (configuration not stated)	49%
CCn1c(C2CCCN(C(=O)c3ccco3)C2)nn(C)c1=O (configuration not stated)	-13%
O=C(c1cccs1)N1CCC(Cc2nc(C3CCOCC3)no2)CC1	21%
CC(C)CCN1CC(C(=O)NCc2ccncc2)C2(CCOCC2)C1 (configuration not stated)	-22%
COc1cccc(Nc2ccc3c(n2)C(C)(C(=O)NCCc2cnc[nH]2)CN(C)C3)c1 (configuration not stated)	-2%[44.1 µM]
O=C(O)c1cccc(-c2cncc(C(=O)O)c2)c1	i
O=C(OCC1CCCO1)c1ccc2c(c1)N(Cc1cccc(F)c1)C(=O)c1ccccc1S2(=O)=O (configuration not stated)	3%
CCN(CC)Cc1ccc2c(c1)CN(C(=O)N(CC)CC)CCO2	-15%
CCc1nc2c(c(-c3ccc(OC)cc3)n1)CCN(C(=O)c1ccc(OC)cc1)CC2	28%
CCCCN1CCc2nc(N3CCN(C)CC3)ncc2C1	3%
CCn1cc(-c2ccncc2)cc1C(=O)NCc1ccc(SC)cc1	i
Cc1onc(-c2ccccc2)c1C(=O)N1CCOCC(O)(CN2CCCC2)C1 (configuration not stated)	-7%
CCN(Cc1ccccc1)Cc1c(O)ccc2c(=O)c(-c3ccccc3)c(C(F)(F)F)oc12	6.3µM*
Cc1ccc(NC(=O)c2nc(S(=O)(=O)Cc3ccc(F)cc3)ncc2Cl)cc1C	43%[5.79 µM]
Cc1cnn(C2(C(=O)O)CCN(S(=O)(=O)c3cnn(C)c3)CC2)c1	-12%
COc1ccccc1-c1ncc2c(n1)OCCN(c1cccc(C(F)(F)F)c1)C2=O	i
Cc1ccc(NC(=O)CN2CCSc3ccc(S(=O)(=O)N4CCCC4)cc32)cc1	7.9µM*
O=Cc1ccc(N2CCN(C(=O)N3CCCCC3)CC2=O)cc1	12%
CN1CCN(c2nc3c(c(=O)[nH]2)CCN(Cc2ccc(F)cc2F)CC3)CC1	35%[5.79 µM]
SMILES	Pf Dd2 inh
CCCCN(C)CC(O)Cn1cc(/C=C/C(=O)c2ccc(C)cc2)c2ccccc21 (configuration not stated)	2.5µM*
O=C(Nc1ccc(-c2nnc3n2CCCC3)cc1)C1CCCCC1	-27%
O=C(c1ccc2c(c1)OCO2)N1CCCN(c2cc(-c3ccc(Br)cc3)[nH]n2)CC1	i
CO[C@H]1[C@H](NC(=O)Cn2nc(C)c(C)c2C)c2ccccc2C12CCNCC2	3%
COc1ccc(-c2nnc([C@H]3CCN(Cc4ccc(C(=O)O)cc4)C3)o2)cc1	i
COc1ccc([C@H]2C[C@@H](O)[C@@H](O)[C@@H]2NCc2cn(C)c3ccccc23)cc1	8.9µM*
CC(=O)c1cc(CC(=O)N2CCC3(CCCN(C(C)C)C3=O)C2)cs1 (configuration not stated)	-4%
COCc1nncn1C1CCN(C(=O)c2ccc(C)s2)CC1	-2%
Cc1cccc(C)c1NC(=O)Cn1c(=O)n(Cc2ccccc2)c(=O)c2c(C)c(C(=O)N(C)C)sc21	8.9µM*
FC(F)(F)CN1C2CCC1CN(c1cnc3ccccc3c1)C2	-27%
CCOc1ccccc1C1NC(=O)N(CC(=O)Nc2ccc(F)cc2F)C2=C1C(=O)OC2 (configuration not stated)	i
Cn1cc(CN2CCCC23CCN(c2ccc(C(F)(F)F)cn2)CC3)cc1C#N	5µM*
COc1ccccc1Nc1ncc2c(n1)CN([S+](=O)([O-])c1ccccc1)CCN2	9%[44.1 µM]
Cc1nc(C)c(C(=O)N2CCC3(CC2)CC(N2CCOCC2)CCO3)s1 (configuration not stated)	39%
COc1cc2c(cc1-c1c(-c3ccccc3)ncn1CCCO)CCC2	13µM*
CCC1(N2CCN(C(=O)c3ccc(C(F)(F)F)cc3)CC2)CCN(S(C)(=O)=O)C1 (configuration not stated)	-11%
O=C(COc1ccccc1)N1CCCC(Nc2ccc(F)cc2)C1 (configuration not stated)	-7%
Cc1ccc(Cl)cc1-n1ncc2c(NCCCc3ccccc3)ncnc21	20%
